High-throughput results (PubChem BioAssay)
Shown are actives, neighbours in structure and some others; about 12% of the full set was active somewhere.
JMJD2A Tudor inh: qHTS Assay for Inhibitors of JMJD2A-Tudor Domain. Lysine-specific demethylase 4A (Homo sapiens), O75164. AlphaScreen JMJD2A-Tudor / H3K4me3 peptide binding. Potency, µM (series often up to 114 µM), for the others: top-dose activity change, negative = inhibition, actives largely listed as inhibitors. 390,000 compounds, 4.4% hits; note: % is set by controls: 0 for no effect and ±100 for the full control effect; nearly all actives have a fitted effect of over 50% in size
L3MBTL1 block: qHTS Assay for the Inhibitors of L3MBTL1. Potency, µM (doses to about 57.1 µM), inactives show at the top dose activity, negative = inhibition, hits mostly inhibitors. 230,000 compounds, 0.66% hits. AlphaScreen L3MBTL1–H3K9me1 peptide binding; note: % is set by controls: 0 for no effect and ±100 for the full control effect; nearly all actives have a fitted effect of over 60% in size
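AlphaScreen proximity signal between nickel-chelate acceptor and streptavidin donor beads (final 10 ug/mL) reports binding of 50 nM L3MBTL1 to 75 nM biotin-H3 K9me1 peptide; complex incubated with compounds 30 min at room temperature; cefsulodin titration as control.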
Sfp PPTase inh: qHTS Assay for Inhibitors of Bacillus subtilis Sfp phosphopantetheinyl transferase (PPTase); 4'-phosphopantetheinyl transferase ffp (Bacillus subtilis), Q9F4F7; Potency, µM, for the others: largest response in the series, negative = inhibition, usual class: inhibitors; AID 1490, 2009; Biochemical Sfp PPTase activity, qHTS; 310,000 compounds, 3.5% hits;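 note: the enzyme is Sfp with the accession as filed and its product quenches rhodamine fluorescence; 0% = enzyme reaction without inhibitor and -100% = no enzyme wells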
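Compounds were incubated with enzyme (final 15 nM) for 15 min at room temperature before substrate addition started the reaction. Fluorescence at 525 nm excitation, 598 nm emission was recorded immediately and after 30 minutes.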
HP1b binding inh: HTS for Inhibitors of HP1-beta Chromodomain Interactions with Methylated Histone Tails; Chromobox protein homolog 1 (Homo sapiens), P83916; AlphaScreen HP1-beta / biotin-H3K9me3 peptide binding; Potency, µM (doses to about 114 µM), for inactives: at the highest dose activity change, negative = inhibition, usual class: inhibitors; 390,000 compounds, 0.56% hits; note: nearly all actives have a fitted effect of over 70% in size
Target sequence (P83916 whole entry, looked up): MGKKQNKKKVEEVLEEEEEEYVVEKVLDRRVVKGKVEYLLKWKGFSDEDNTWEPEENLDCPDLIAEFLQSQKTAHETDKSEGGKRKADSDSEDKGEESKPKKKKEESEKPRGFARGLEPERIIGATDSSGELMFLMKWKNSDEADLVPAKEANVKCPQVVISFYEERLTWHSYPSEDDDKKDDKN
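Compound inhibition of the preformed complex between 50 nM HP1-beta and 50 nM biotinylated H3K9me3 peptide was read by AlphaScreen. Buffer was PBS pH 7.4 with 0.01% Tween-20. Incubations ran 30 min at room temperature, with 10 ug/mL donor/acceptor beads.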
BAZ2B block: qHTS Assay for Inhibitors of BAZ2B. Bromodomain adjacent to zinc finger domain protein 2B (Homo sapiens), Q9UIF8. AlphaScreen BAZ2B-H3K14Ac peptide displacement. Potency, µM (series often up to 114 µM), for inactives: top-dose activity change, negative = inhibition, hits mostly inhibitors. 360,000 compounds, 4.4% hits. AID 504333, 2011; note: % is set by controls: 0 for no effect and ±100 for the full control effect; nearly all actives have a fitted effect of over 60% in size
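AlphaScreen luminescence quantifies BAZ2B engagement of H3K14Ac peptide; the protein and biotinylated peptide are both at 50 nM final, buffer PBS pH 7.4 with 0.01% Tween-20, all steps at room temperature.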
G9a block: qHTS Assay for Inhibitors of Histone Lysine Methyltransferase G9a | Histone-lysine N-methyltransferase EHMT2 (Homo sapiens), Q96KQ7 | G9a H3K9 monomethylation, AlphaScreen, 2 h | Potency, µM (series often up to 102 µM), for inactives: at the top dose activity, negative = inhibition, usual class: inhibitors | 350,000 compounds, 8.8% hits | AID 504332, 2011; note: % is set by controls: 0 for no effect and ±100 for the full control effect; nearly all actives have a fitted effect of over 75% in size
Target sequence (Q96KQ7 913-1193 limits assumed): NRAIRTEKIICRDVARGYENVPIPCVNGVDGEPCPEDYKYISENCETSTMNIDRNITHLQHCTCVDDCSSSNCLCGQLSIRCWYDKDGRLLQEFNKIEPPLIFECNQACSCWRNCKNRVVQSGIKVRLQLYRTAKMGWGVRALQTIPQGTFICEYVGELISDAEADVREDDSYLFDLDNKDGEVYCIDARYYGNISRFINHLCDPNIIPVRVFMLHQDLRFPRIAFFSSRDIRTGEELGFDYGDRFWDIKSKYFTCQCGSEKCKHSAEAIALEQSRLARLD
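Step 1: enzyme (final 20 nM) with compound, 15 min RT. Step 2: substrate peptide 500 nM and SAM 20 uM, 2 h RT. Step 3: anti-H3K9me1 antibody and AlphaScreen beads, 10 min, then plate read.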
The depositor's hits bear a star; u = inconclusive; x = no result shown; [ ] = remark or other dose. Calls come from the whole dose curve; as a rule, active = well fitted curve in the direction sought with a large enough effect; inconclusive = small, poorly fitted or top-dose-only effect, or another doubt; inactive = no such curve, though single readings can be large; an effect the other way counts as inactive or inconclusive. Potency is the fitted concentration of half-maximal effect.

SMILES	JMJD2A Tudor inh	L3MBTL1 block	Sfp PPTase inh	HP1b binding inh	BAZ2B block	G9a block
CC(=NNc1nc2ccccc2s1)c1ncccn1	45µM*	x	x	-28%	x	x
CN1CCC(Oc2ccc(Sc3ccccc3)cc2)CC1	-24%	-9%	-9%	16%	-21%	-6%[59 µM]
CCCN(CC(=O)Nc1ccccc1C)C(=O)c1ccc(N2CCCCC2)c([N+](=O)[O-])c1	u	-7%	x	-14%	u	50µM*
O=C(c1ccc(Cl)cc1)[C@@H]1[C@@H]2C(=O)N(c3ccccc3)C(=O)[C@@H]2C2c3ccccc3C=NN21 (some centres not stated)	-32%	-11%	-12%	27%	-11%	20µM*
O=C1OC2(CCCC2)OC(=O)C1=Cc1c[nH]c2ccccc12	89µM*	1%	9%	41%	-2%	x
COc1ccc(Cc2nnc(NS(=O)(=O)c3ccc(Cl)cc3)s2)cc1OC	-17%	-1%	-18%	-8%	u	32µM*
CC1CN(S(=O)(=O)c2ccc(C(=O)Nc3ccc(S(=O)(=O)Nc4ncccn4)cc3)cc2)CC(C)O1 (configuration not stated)	-6%	1%	27%	30%	8%	13%[59 µM]
COc1ccc(CCNC(=O)c2ccc3[nH]c(C)c(C)c3c2)cc1OC	u	x	x	-35%	u	u
CC(=O)N1CCc2cc(Br)cc(S(=O)(=O)N3CCC(C(=O)Nc4cccc(C)c4C)CC3)c21	-15%	x	x	24%	-31%	-1%[59 µM]
COc1ccc(-c2csc(Nc3ccccc3)[n+]2CC(O)c2ccc([N+](=O)[O-])cc2)cc1 (configuration not stated)	u	-21%	-7%	u	u	14µM*
CC(Nc1ccc(S(=O)(=O)N2CCN(C)CC2)cc1[N+](=O)[O-])c1ccccc1 (configuration not stated)	u	-3%	x	-28%	u	40µM*
COc1cccc(N2C(=O)c3ccccc3C2=O)c1	4%	x	x	x	x	x
COc1cccc(-c2nn(C)c3sc(C(=O)N4CCN(c5cccc(C(F)(F)F)c5)CC4)cc23)c1	-29%	x	x	5%	x	-32%[59 µM]
CC(=O)C1=C(O)C(=O)N(Cc2ccccc2)C1c1ccccc1F (configuration not stated)	-20%	x	16%	26%	-35%	u
O=C1CC(NNc2ccccc2)C(=O)N1c1ccccc1 (configuration not stated)	-33%	-1%	1%	5%	-17%	8.9µM*
O=C(NC(=S)NNC(=O)[C@H]1C[C@@H]1c1ccccc1)c1ccc(F)cc1	-20%	13%	u	-5%	2%	x
CCC(C)(C)n1nnnc1C(c1ccccc1OC)N1CCN(C(=O)c2ccco2)CC1 (configuration not stated)	-27%	x	11%	10%	-3%	u
Cn1nc(-c2ccc(N3CCCCC3)c(NC(=O)c3ccco3)c2)c2ccccc2c1=O	-27%	-4%	-27%	-12%	u	40µM*
CCOCCCNCC(=O)NCC1CCCCC1	20µM*	13%	-23%	u	50µM*	20µM*
COc1ccccc1/C=N\NC(=O)c1c(C)nc2ccc(Cl)cn12	-6%	6%	19%	22%	11%	0%[59 µM]
NC(=S)N/N=C/c1ccc(-n2nncc2-c2ccc(Cl)cc2)cc1	u	x	-2%	-9%	u	45µM*
CCC(Sc1nc2nccnc2c(=O)n1Cc1ccc(C)cc1)C(=O)NC1CCCCC1 (configuration not stated)	8%	x	x	35%	7%	-5%[59 µM]
CC(C)N(C)CCOC(=O)c1ccccc1Br	50µM*	5%	25%	19%	2%	-2%[59 µM]
Cc1ccc(CNc2oc(-c3cccs3)nc2C#N)cc1	-35%	u	3%	u	u	50µM*
CCc1cccc(-n2c(C)nc3c(cnn3-c3ccc(C)c(C)c3)c2=O)c1	0%	x	x	32%	x	-2%[59 µM]
SMILES	JMJD2A Tudor inh	L3MBTL1 block	Sfp PPTase inh	HP1b binding inh	BAZ2B block	G9a block
CCOC(=O)C1CCN(C(=O)CCC(=O)NNc2nc3ccccc3c3nc(C)nn23)CC1	-1%	x	13%	44%	-10%	45µM*
CCc1nc(N(CC)CC)c2oc3ccccc3c2n1	9%	12%	-4%	87%	x	2%[59 µM]
Cc1ccc(S(=O)(=O)N2CCOCC2)cc1NC(=O)CNCc1ccccn1	-12%[11.4 µM]	x	19%	83%	32µM*	1%[12.7 µM]
COc1ccc(-c2csc(N(CCCN(C)C)C(=O)c3ccccc3Cl)n2)cc1	u	x	x	-10%	x	x
CCC(C(=O)Nc1ccccc1OC)n1nc(C)c2sc3ccccc3c2c1=O (configuration not stated)	-3%	x	x	41%	5%	u
Cc1cc(NS(=O)(=O)c2cn(C)c(C)n2)ccc1Br	-5%	x	x	21%[57 µM]	0%	-6%[59 µM]
N=c1c2c(ccn1-c1ccccc1)Oc1ccc3ccccc3c1C2c1ccccc1 (configuration not stated)	40µM*	x	x	x	x	x
OC(CNCCc1ccc(Cl)cc1)COc1ccc2ccccc2c1 (configuration not stated)	-28%	x	32µM*	0%	u	-32%
CCCNC(=O)C1CCN(S(=O)(=O)c2ccc3nc4c(c(C(=O)O)c3c2)CCCCC4)CC1	-1%	12%	6%	45%	7%	-14%
CCOC(=O)c1c(NC(=O)COC(=O)c2ccc(O)cc2)sc(C(=O)NC)c1C	-27%	x	x	25%	x	x
CCCN(Cc1nnc(-c2cccs2)o1)C(=O)CN1C(=O)NC2(CCCCC2)C1=O	-7%	-2%	x	18%	12%	u
Cc1cc(=S)cc(C)n1CCCn1ccnc1	-20%	8%	4%	18%	x	25µM*
COCCNc1oc(/C=C/c2ccc(F)cc2)nc1C#N	-1%	x	x	20%	-14%	5%[59 µM]
CN=c1scc(-c2cccs2)n1/N=C/c1ccccc1O	-35%[57.1 µM]	-25%	-15%	u	u	7%[59 µM]
COc1ccc(-n2c(SCC(=O)NCCC(C)C)nc3ccsc3c2=O)cc1	-7%	-3%	u	24%	-6%	25µM*
CC1=NC(=O)C(N=Nc2ccccc2C(=O)O)N1c1ccccc1 (configuration not stated)	u	-2%	-7%	-13%	28µM*	-12%[12.7 µM]
